Source: paper PMC4336329 (PLoS ONE, 2015)
Out of some 310,000 compounds screened, about 14,000 (4.5%) showed an effect of 50% or more. The effect is printed as a negative number. The sample holds strong results, similar compounds and a random draw of the others, so the mix is not that of the screen.

Biological target: human ether-à-go-go-related gene (hERG) potassium channel (human, UniProt Q12809)
Test: primary screen, population patch clamp on CHO cells stably expressing hERG; higher = less effect of the substance
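Further: peak tail current of the secondary pulse compared with the same well before compound.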

Sequence of human ether-à-go-go-related gene (hERG) potassium channel (Q12809 whole entry, looked up): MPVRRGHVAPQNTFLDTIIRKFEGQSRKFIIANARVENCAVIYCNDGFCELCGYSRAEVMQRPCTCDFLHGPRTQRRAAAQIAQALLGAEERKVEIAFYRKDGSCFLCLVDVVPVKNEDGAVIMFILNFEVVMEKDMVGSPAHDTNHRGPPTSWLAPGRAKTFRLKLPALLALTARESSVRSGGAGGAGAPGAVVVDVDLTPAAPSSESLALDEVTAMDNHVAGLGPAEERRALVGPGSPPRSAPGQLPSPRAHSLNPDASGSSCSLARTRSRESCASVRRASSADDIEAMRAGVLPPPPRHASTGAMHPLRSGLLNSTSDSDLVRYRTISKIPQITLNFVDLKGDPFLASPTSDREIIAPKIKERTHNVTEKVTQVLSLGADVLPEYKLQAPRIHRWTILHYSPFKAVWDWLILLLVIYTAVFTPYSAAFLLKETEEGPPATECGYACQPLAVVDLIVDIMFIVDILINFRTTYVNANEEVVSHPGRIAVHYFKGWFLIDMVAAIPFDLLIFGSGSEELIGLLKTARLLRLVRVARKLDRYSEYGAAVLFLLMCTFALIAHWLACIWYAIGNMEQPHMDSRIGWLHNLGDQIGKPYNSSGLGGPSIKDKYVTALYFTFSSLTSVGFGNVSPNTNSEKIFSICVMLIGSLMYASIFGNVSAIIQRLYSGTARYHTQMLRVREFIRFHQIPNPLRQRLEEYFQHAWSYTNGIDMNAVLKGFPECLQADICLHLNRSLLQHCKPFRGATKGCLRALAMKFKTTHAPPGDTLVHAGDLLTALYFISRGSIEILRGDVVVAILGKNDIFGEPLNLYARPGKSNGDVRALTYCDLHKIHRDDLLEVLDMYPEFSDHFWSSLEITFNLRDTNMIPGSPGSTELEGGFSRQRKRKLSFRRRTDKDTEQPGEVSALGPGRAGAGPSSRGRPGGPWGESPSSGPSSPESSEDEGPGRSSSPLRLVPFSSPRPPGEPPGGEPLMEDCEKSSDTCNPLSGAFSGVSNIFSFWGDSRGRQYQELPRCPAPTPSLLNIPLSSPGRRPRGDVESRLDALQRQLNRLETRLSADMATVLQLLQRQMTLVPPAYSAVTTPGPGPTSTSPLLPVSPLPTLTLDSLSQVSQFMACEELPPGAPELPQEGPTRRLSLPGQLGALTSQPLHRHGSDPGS

Going from `CC(C)c1ccc(NC(=O)CNCC(c2ccccc2)N(C)C)cc1` (centres unmarked) to `CC(=O)Nc1ccc(NC(=O)C(C)OC(=O)c2c(C)nn(-c3ccccc3)c2Cl)cc1` (centres unmarked), the “hERG current change (%, negative = inhibition) at 10uM” value rises from -27.6% to -14.8%.

First: C/C(=N\NC(=O)c1ccc2c(c1)OCO2)c1ccc(O)cc1
Second: C/C(=N\NC(=O)CNc1cccc2ccccc12)c1ccc(Br)s1
The “hERG current change (%, negative = inhibition) at 10uM” value of the first is higher: 13.1% for the first, 6.57% for the second.

Going from `Cc1ccc(/C=N/NC(=O)c2ccco2)s1` to `CNC(=O)c1c(NC(=O)c2ccco2)sc(C)c1C`, the “hERG current change (%, negative = inhibition) at 10uM” value rises from -2.98% to 1.42%.

First: CCOc1cc(S(=O)(=O)NCCCN2CCOCC2)ccc1F
Second: CCCCNC(=O)C1Cc2cc(S(=O)(=O)N3CCCCC3)ccc2N1C(C)=O (centres unmarked)
The “hERG current change (%, negative = inhibition) at 10uM” value of the first is lower: 3.16% for the first, 17.4% for the second.

Compared with `Cc1cc(NC(=O)c2c(-c3c(Cl)cccc3Cl)noc2C)n(C)n1`, `Cn1nc(-c2ccccc2)c(C(=O)Nc2ccc(Cl)cc2)c1Cl` is lower in “hERG current change (%, negative = inhibition) at 10uM” value: 16% for the first, -12.7% for the second.

Compared with `N#Cc1cccc(NC(=O)CN2C(=O)NC(Cc3ccccc3)C2=O)c1` (centres unmarked), `N#Cc1ccc(NC(=O)CN2C(=O)NC(Cc3ccccc3)C2=O)cc1` (centres unmarked) is lower in “hERG current change (%, negative = inhibition) at 10uM” value: 2.91% for the first, -57.7% for the second.

Going from `O=C(CN1C(=O)NC(Cc2ccccc2)C1=O)Nc1ccc(F)cc1` (centres unmarked) to `O=C(CN1C(=O)NC(Cc2ccccc2)C1=O)Nc1ccc(OC(F)F)cc1` (centres unmarked), the “hERG current change (%, negative = inhibition) at 10uM” value falls from -7.41% to -66.9%.

Compared with `O=C(CN1C(=O)NC(Cc2ccccc2)C1=O)Nc1ccccc1` (centres unmarked), `O=C(CN1C(=O)NC(Cc2ccccc2)C1=O)Nc1ccc(OC(F)(F)F)cc1` (centres unmarked) is lower in “hERG current change (%, negative = inhibition) at 10uM” value: 6.7% for the first, -13.9% for the second.

Compared with `O=C(CC1(O)C(=O)Nc2ccccc21)c1ccc(-n2cccc2)cc1` (centres unmarked), `CS(=O)(=O)Nc1cccc(C(=O)CC2(O)C(=O)Nc3ccccc32)c1` (centres unmarked) is higher in “hERG current change (%, negative = inhibition) at 10uM” value: 2.85% for the first, 8.15% for the second.

First: CCCCN1C(N)=NC[C@@H]1C(C)O (some centres unmarked)
Second: CCCCC(=O)OCC(=O)Nc1ccc(C)c(F)c1
The “hERG current change (%, negative = inhibition) at 10uM” value of the first is higher: 15.9% for the first, 14.6% for the second.

Compared with `COC(=O)c1c(C)[nH]c(C(=O)OC(C)C(=O)N(C)C2CCCCC2)c1C` (centres unmarked), `Cc1nn(-c2ccc(F)cc2)c(Cl)c1C(=O)OC(C)C(=O)N(C)C1CCCCC1` (centres unmarked) is lower in “hERG current change (%, negative = inhibition) at 10uM” value: -2.13% for the first, -59% for the second.

Going from `Cc1ccsc1C(=O)C1CCCN(Cc2cccn2-c2ccc(Cl)cn2)C1` (centres unmarked) to `Cc1ccsc1C(=O)C1CCCN(Cc2cccn2-c2ccccn2)C1` (centres unmarked), the “hERG current change (%, negative = inhibition) at 10uM” value rises from -77.6% to -75.8%.

First: Cc1ccsc1C(=O)C1CCCN(Cc2cnc(N(C)C)s2)C1 (centres unmarked)
Second: Cc1ncc(CN2CCCC(C(=O)c3sccc3C)C2)s1 (centres unmarked)
The “hERG current change (%, negative = inhibition) at 10uM” value of the first is lower: -9.23% for the first, 24.7% for the second.

Going from `CC(C)(C)C(=O)NC1(C(F)(F)F)N=C2SCCN2C1=O` (centres unmarked) to `CCOc1ccccc1N1CCN(C(=O)CC(C)(C)C)CC1`, the “hERG current change (%, negative = inhibition) at 10uM” value rises from -4.77% to 0.665%.

First: CCOc1cccc2c1OC1(C)CC2NC(=O)N1c1cccc(C(=O)N2CCN(c3ccccn3)CC2)c1 (centres unmarked)
Second: CCOc1ccccc1N1CCN(C/C=C/c2ccc(N(C)C)cc2)CC1
The “hERG current change (%, negative = inhibition) at 10uM” value of the first is higher: -1.89% for the first, -60.1% for the second.

Compared with `Cc1cc(Br)c(NC(=O)Cn2c([N+](=O)[O-])cnc2C)cc1C`, `COc1ccc(C)cc1NC(=O)c1nnn(Cc2cccc(F)c2)c1N` is higher in “hERG current change (%, negative = inhibition) at 10uM” value: 4.01% for the first, 7.11% for the second.

Compared with `O=C(NCC(c1ccco1)N1CCc2ccccc2C1)c1cccc([N+](=O)[O-])c1` (centres unmarked), `O=C(NCC(c1ccco1)N1CCc2ccccc2C1)c1ccc([N+](=O)[O-])cc1` (centres unmarked) is higher in “hERG current change (%, negative = inhibition) at 10uM” value: -67.2% for the first, -58.1% for the second.

Going from `O=C(NCc1ccco1)c1ccc(Cl)c(S(=O)(=O)N2CCc3ccccc32)c1` to `O=C(NCC(c1ccco1)N1CCCC1)c1ccc(Cl)c(S(=O)(=O)N2CCc3ccccc32)c1` (centres unmarked), the “hERG current change (%, negative = inhibition) at 10uM” value falls from -20.6% to -51%.

Going from `COc1cccc(NC(=O)C(=O)NCC(c2ccco2)N2CCc3ccccc3C2)c1` (centres unmarked) to `COc1ccc(NC(=O)C(=O)NCC(c2ccco2)N2CCc3ccccc3C2)cc1` (centres unmarked), the “hERG current change (%, negative = inhibition) at 10uM” value falls from -9.29% to -23.5%.

Compared with `COc1ccc(C)cc1S(=O)(=O)NCC(c1ccco1)N1CCc2ccccc2C1` (centres unmarked), `COc1ccc(F)cc1S(=O)(=O)NCC(c1ccco1)N1CCc2ccccc2C1` (centres unmarked) is higher in “hERG current change (%, negative = inhibition) at 10uM” value: -62.8% for the first, -30.4% for the second.

Compared with `Cc1ccc(C)c(S(=O)(=O)NCC(c2ccco2)N2CCc3ccccc3C2)c1` (centres unmarked), `Cc1ccc(C(=O)NCC(c2ccco2)N2CCc3ccccc3C2)cc1C` (centres unmarked) is higher in “hERG current change (%, negative = inhibition) at 10uM” value: -9.3% for the first, -5.02% for the second.

Compared with `O=C(NCC(c1ccco1)N1CCCCC1)c1cccc(S(=O)(=O)Nc2ccccc2Cl)c1` (centres unmarked), `O=C(NCC(c1ccco1)N1CCc2ccccc2C1)c1cccc(Br)c1` (centres unmarked) is lower in “hERG current change (%, negative = inhibition) at 10uM” value: -2.33% for the first, -5.34% for the second.

First: O=C(NCC(c1ccco1)N1CCOCC1)c1cccc([N+](=O)[O-])c1 (centres unmarked)
Second: O=C(NCC(c1ccco1)N1CCc2ccccc2C1)c1ccc(Cl)c([N+](=O)[O-])c1 (centres unmarked)
The “hERG current change (%, negative = inhibition) at 10uM” value of the first is higher: 12.7% for the first, -55.5% for the second.

Going from `COc1ccc(NC(=O)C(=O)NCC(c2ccco2)N2CCc3ccccc3C2)cc1OC` (centres unmarked) to `O=C(NCC(c1ccco1)N1CCc2ccccc2C1)C(=O)Nc1ccc(F)cc1F` (centres unmarked), the “hERG current change (%, negative = inhibition) at 10uM” value rises from -69.4% to -0.136%.

Going from `O=C(c1ccc(NS(=O)(=O)c2ccccc2)cc1)N1CCCCCC1` to `Cc1oc(S(=O)(=O)N2CCCC2)cc1C(=O)Nc1ccccc1`, the “hERG current change (%, negative = inhibition) at 10uM” value rises from -11.9% to 7.38%.

Going from `COC(=O)c1cc(C#N)c(=O)[nH]c1C` to `COc1cccc(C(=O)NCC(c2ccco2)N2CCc3ccccc3C2)c1` (centres unmarked), the “hERG current change (%, negative = inhibition) at 10uM” value falls from 20.3% to -17%.

First: Cc1cccc(OCC(=O)Nc2cccc(-c3nnc(-c4ccccc4)o3)c2)c1C
Second: O=C(CN1C(=O)S/C(=C\c2ccc(C(=O)O)cc2)C1=O)Nc1ccccc1
The “hERG current change (%, negative = inhibition) at 10uM” value of the first is lower: -4.37% for the first, 19% for the second.

First: CC(C)N1CCC(N2CCN(C3CCCCC3)CC2CCO)CC1 (centres unmarked)
Second: Cc1ccc(C2C(=O)N(C3CCCC3)CC(=O)N2C2CCCCC2)cc1 (centres unmarked)
The “hERG current change (%, negative = inhibition) at 10uM” value of the first is higher: 18.9% for the first, -25.4% for the second.

Going from `O=C(NCC(c1ccco1)N1CCc2ccccc2C1)C(=O)Nc1ccccc1F` (centres unmarked) to `O=C(NCC(c1ccco1)N1CCc2ccccc2C1)C(=O)Nc1cc(F)ccc1F` (centres unmarked), the “hERG current change (%, negative = inhibition) at 10uM” value falls from 8.09% to -52.3%.

First: O=C(NCC(c1ccco1)N1CCc2ccccc2C1)c1ccc(Cl)cc1 (centres unmarked)
Second: O=C(NCC(c1ccco1)N1CCc2ccccc2C1)c1ccc(F)cc1 (centres unmarked)
The “hERG current change (%, negative = inhibition) at 10uM” value of the first is lower: -47.8% for the first, -10.7% for the second.

First: O=C(NCC(c1ccco1)N1CCc2ccccc2C1)c1ccc(Br)cc1 (centres unmarked)
Second: O=C(NCC(c1ccco1)N1CCc2ccccc2C1)c1ccccc1 (centres unmarked)
The “hERG current change (%, negative = inhibition) at 10uM” value of the first is higher: -12.6% for the first, -19% for the second.

First: O=C(NCC(c1ccco1)N1CCc2ccccc2C1)c1cccc(F)c1 (centres unmarked)
Second: O=C(/C=C/c1cn(-c2ccccc2)nc1-c1ccc2c(c1)OCCO2)NCCO
The “hERG current change (%, negative = inhibition) at 10uM” value of the first is lower: -63.5% for the first, -51.1% for the second.

First: COc1ccc(C2(c3ccc(OC)cc3)NC(=O)N(CC(=O)Nc3ccc(OC)c(OC)c3)C2=O)cc1
Second: COc1ccc(C2C(=O)N(C3CCCCC3)CC(=O)N2Cc2ccco2)cc1 (centres unmarked)
The “hERG current change (%, negative = inhibition) at 10uM” value of the first is higher: -2.49% for the first, -53.7% for the second.

Compared with `Cc1noc(/C=C/N(C)C)c1S(=O)(=O)N1CCCC(C(=O)N2CCc3ccccc32)C1` (centres unmarked), `Cc1onc(-c2ccccc2)c1C(=O)N1CCN(S(=O)(=O)c2ccc3c(c2)OCCO3)CC1` is lower in “hERG current change (%, negative = inhibition) at 10uM” value: 13% for the first, -17.2% for the second.

Compared with `CCC(NC(=O)C1CCCO1)c1ccccc1` (centres unmarked), `Cc1ccccc1CN1[C@@H]2c3ccccc3C[C@@H]2OCCS1(=O)=O` is lower in “hERG current change (%, negative = inhibition) at 10uM” value: 22.8% for the first, -3.4% for the second.

First: Cc1ccc(CNC(=O)CNC(=O)c2ccc(Br)o2)cc1
Second: O=C(NCc1ccccc1)C(=O)NCC1OCCN1S(=O)(=O)c1ccc2c(c1)OCCO2 (centres unmarked)
The “hERG current change (%, negative = inhibition) at 10uM” value of the first is higher: 5.03% for the first, -3.14% for the second.

Going from `COc1ccc(C(C(=O)NC2CCCCC2)N(C(=O)c2ccccn2)c2cccnc2)cc1` (centres unmarked) to `COc1ccc(C2C(=O)N(C3CCCCC3)CC(=O)N2C2CCCC2)cc1` (centres unmarked), the “hERG current change (%, negative = inhibition) at 10uM” value falls from 22.4% to -12.1%.

Compared with `Cc1ccccc1NNC(N)=S`, `Nc1n[nH]c(N)c1N=Nc1ccccc1` is higher in “hERG current change (%, negative = inhibition) at 10uM” value: 5.65% for the first, 16.7% for the second.

First: CCOc1cc(C(=O)N2CCCN(C)CC2)cc(OCC)c1OCC
Second: CCOc1ccccc1N1CCN(Cc2ccco2)CC1
The “hERG current change (%, negative = inhibition) at 10uM” value of the first is higher: 14.8% for the first, -14.9% for the second.

Going from `O=C(O)/C=C/c1cn(-c2ccccc2)nc1-c1ccc2c(c1)OCCO2` to `Cl.O=C(/C=C/c1cn(-c2ccccc2)nc1-c1ccc2c(c1)OCCO2)NCCCN1CCOCC1`, the “hERG current change (%, negative = inhibition) at 10uM” value falls from 10.1% to -5.65%.

Going from `Cc1ccc(C(=O)OCC(=O)Nc2cccc(S(=O)(=O)NC3=NCCCCC3)c2)c(C)c1` to `CCCOc1ccc(C2C(=O)N(C3CCCCCC3)CC(=O)N2Cc2ccco2)cc1OC` (centres unmarked), the “hERG current change (%, negative = inhibition) at 10uM” value falls from -15.4% to -36.7%.

Compared with `COc1ccccc1/C=C/CN1CCN(c2ccccc2)CC1`, `COc1ccccc1N1CCN(C/C=C/c2ccc(N(C)C)cc2)CC1` is lower in “hERG current change (%, negative = inhibition) at 10uM” value: -15.6% for the first, -53.9% for the second.

Compared with `CCN(CC)c1ccc(/C=N/N2CCN(c3ccccc3OC)CC2)cc1`, `CCOc1ccccc1C1CC(=O)Nc2c1c(=O)n(C)c(=O)n2C` (centres unmarked) is lower in “hERG current change (%, negative = inhibition) at 10uM” value: 14.4% for the first, 7.34% for the second.

First: O=C(CCCc1nc(-c2ccc(Cl)cc2)no1)Nc1cccnc1
Second: COc1cc(C2C(=O)N(C3CCCC3)CC(=O)N2Cc2ccco2)ccc1OC(C)C (centres unmarked)
The “hERG current change (%, negative = inhibition) at 10uM” value of the first is higher: -24.6% for the first, -27.6% for the second.

With `COc1ccc(C2C(=O)N(C3CCCCC3)CC(=O)N2C2CCCCC2)cc1` (centres unmarked) the “hERG current change (%, negative = inhibition) at 10uM” value was -51.7%.
